Measured values as given in PubChem BioAssay (Tox21).
Where “and” joins values, the source holds several entries; their conditions need not be identical. Equal values may be shown once. Results filed as inconclusive are left out. A call without a number means that no potency is given here. More than one record can exist for a structure, and the calls need not agree. Calls of active or inactive are those of the source. Unless noted, calls follow the shape of the dose curve; as a rule, active = well fitted curve in the direction sought with a large enough effect in the repeat runs; inconclusive = weak or mixed curves; inactive = no such curve, though single readings can be large; an effect the other way counts as inactive or inconclusive.

Assays:
[1] = qHTS assay to identify small molecule antagonists of the glucocorticoid receptor (GR) signaling pathway - cell viability counter screen (AID 720693); also: nearly all actives have a fitted effect of over 55% in size
[2] = qHTS assay for identifying genotoxic compounds that show differential cytotoxicity against isogenic chicken DT40 cell lines with known DNA damage response pathways - wild type cell line (AID 743012); also: nearly all actives have a fitted effect of over 60% in size; also: potency is read from the fitted curve at half-maximal effect
In short: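 Cells (DT40 wild type, 300/well) are treated with DMSO-dissolved compounds after a ~0.5 h pre-incubation and kept 40 h at 37 C/5% CO2. Viability is then measured by CellTiter-Glo luminescence following 30 min at room temperature.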

[3] = qHTS assay for identifying genotoxic compounds that show differential cytotoxicity against isogenic chicken DT40 cell lines with known DNA damage response pathways - Rev3 mutant cell line (AID 743014); also: nearly all actives have a fitted effect of over 55% in size
[4] = qHTS assay for identifying genotoxic compounds that show differential cytotoxicity against isogenic chicken DT40 cell lines with known DNA damage response pathways - Rad54/Ku70 mutant cell line (AID 743015); also: nearly all actives have a fitted effect of over 60% in size
[5] = qHTS assay to identify small molecule antagonists of the androgen receptor (AR) signaling pathway - cell viability counter screen (AID 743033; also: nearly all actives have a fitted effect of over 45% in size)
[6] = qHTS assay to identify small molecule antagonists of the androgen receptor (AR) signaling pathway using the MDA cell line - cell viability counter screen (AID 743041; also: nearly all actives have a fitted effect of over 45% in size)
In short: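 Viability counter screen run alongside the AR antagonist reporter: cells seeded 5 h before compound, R1881 added, 16 h incubation at 37C without CO2, fluorescent CellTiter-Fluor signal quantified.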

[7] = qHTS assay to identify small molecule antagonists of the thyroid receptor (TR) signaling pathway - cell viability counter screen (AID 743064); also: nearly all actives have a fitted effect of over 50% in size
In short: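 Rat GH3 pituitary tumor cells stably expressing two TR response elements driving luciferase were plated, rested 4 h, then dosed with library compounds and T3 (1 nM final). After 23.5 h at 37 °C, CellTiter-Fluor was added for 30 min and fluorescence recorded.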

[8] = qHTS assay to identify small molecule antagonists of the thyroid receptor (TR) signaling pathway (AID 743065); also: series mostly up to about 70 µM; nearly all actives have a fitted effect of over 55% in size
In short: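 GH3.TRE-Luc rat pituitary cells carrying two TR response elements driving luciferase were plated for 4 h, given compound plus 1 nM T3 (final), and incubated 23.5 h at 37 C. ONE-Glo luminescence measured reporter inhibition; CellTiter-Fluor fluorescence tracked cytotoxicity.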

[9] = tested on: thyroid hormone receptor (rat, GH3 cells); test: qHTS assay to identify small molecule agonists of the thyroid receptor (TR) signaling pathway (AID 743066; calls by dose curve)
[10] = qHTS assay to identify small molecule antagonists of the estrogen receptor alpha (ER-alpha) signaling pathway - cell viability counter screen (AID 743074; calls by dose curve;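 also: HEK293 cells carrying ER-alpha-UAS-bla reporter stimulated with 17beta-estradiol; nearly all actives have a fitted effect of over 45% in size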)
[11] = target: Estrogen receptor (Homo sapiens) (UniProt P03372); test: qHTS assay to identify small molecule agonists of the estrogen receptor alpha (ER-alpha) signaling pathway (AID 743075; calls by dose curve;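 also: HEK293 GripTite cells with ER-alpha and UAS-driven beta-lactamase reporter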)
[12] = target: Estrogen receptor (Homo sapiens) (UniProt P03372); test: qHTS assay to identify small molecule agonists of the estrogen receptor alpha (ER-alpha) signaling pathway using the BG1 cell line (AID 743079); also: nearly all actives have a fitted effect of over 20% in size
[13] = qHTS assay to identify small molecule antagonists of the estrogen receptor alpha (ER-alpha) signaling pathway using the BG1 cell line (AID 743080; calls by dose curve;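 also: BG1 cells stimulated with 17beta-estradiol alongside compound; series mostly up to about 70 µM; nearly all actives have a fitted effect of over 25% in size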)
In short: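 BG1Luc4E2, endogenous ER-alpha, 4xERE-luc; 5 d charcoal-stripped FBS, phenol red free; 24 h plating; cpd + 17beta-estradiol 21.5 h, 37 C/5% CO2; CellTiter-Fluor viability 30 min, then ONE-Glo luciferase 30 min RT.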

[14] = qHTS assay to identify small molecule antagonists of the estrogen receptor alpha (ER-alpha) signaling pathway using the BG1 cell line - cell viability counter screen (AID 743081);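 also: compound given together with 17beta-estradiol as the ER stimulus; series mostly up to about 70 µM; nearly all actives have a fitted effect of over 45% in size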
Aromatase (Homo sapiens) = Aromatase (Homo sapiens) (UniProt P11511); test: qHTS assay to identify aromatase inhibitors (AID 743083); also: series mostly up to about 70 µM; nearly all actives have a fitted effect of over 55% in size
[15] = target: Estrogen receptor (Homo sapiens) (UniProt P03372); test: qHTS assay to identify small molecule antagonists of the estrogen receptor alpha (ER-alpha) signaling pathway (AID 743069; active = well fitted curve in the direction sought with a large enough effect in the signal ratio in the repeat runs, not every such curve was filed as active; the % refers to the signal ratio)
In short: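 Estradiol-stimulated ER-alpha-UAS-bla HEK293 cells, 18 hr compound exposure at 37C. LiveBLAzer B/G substrate, 2 hr RT, fluorescence read.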

Chain of Aromatase (Homo sapiens) (P11511 whole entry, looked up): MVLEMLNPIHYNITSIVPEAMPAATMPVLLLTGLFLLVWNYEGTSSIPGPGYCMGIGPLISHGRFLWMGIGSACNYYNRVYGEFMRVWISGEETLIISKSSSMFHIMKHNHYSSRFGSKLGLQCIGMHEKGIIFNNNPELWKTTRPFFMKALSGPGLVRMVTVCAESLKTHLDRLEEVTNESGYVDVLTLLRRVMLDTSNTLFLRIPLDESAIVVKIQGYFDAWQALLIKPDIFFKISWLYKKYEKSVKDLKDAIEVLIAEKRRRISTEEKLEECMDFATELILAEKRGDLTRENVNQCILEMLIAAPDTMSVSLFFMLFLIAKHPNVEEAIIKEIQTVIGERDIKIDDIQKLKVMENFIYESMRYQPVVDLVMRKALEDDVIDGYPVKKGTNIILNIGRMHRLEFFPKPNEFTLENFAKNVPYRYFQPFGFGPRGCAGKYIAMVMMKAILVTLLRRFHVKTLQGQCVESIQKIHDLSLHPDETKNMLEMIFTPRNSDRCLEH
Chain of Estrogen receptor (Homo sapiens) (P03372 whole entry, looked up): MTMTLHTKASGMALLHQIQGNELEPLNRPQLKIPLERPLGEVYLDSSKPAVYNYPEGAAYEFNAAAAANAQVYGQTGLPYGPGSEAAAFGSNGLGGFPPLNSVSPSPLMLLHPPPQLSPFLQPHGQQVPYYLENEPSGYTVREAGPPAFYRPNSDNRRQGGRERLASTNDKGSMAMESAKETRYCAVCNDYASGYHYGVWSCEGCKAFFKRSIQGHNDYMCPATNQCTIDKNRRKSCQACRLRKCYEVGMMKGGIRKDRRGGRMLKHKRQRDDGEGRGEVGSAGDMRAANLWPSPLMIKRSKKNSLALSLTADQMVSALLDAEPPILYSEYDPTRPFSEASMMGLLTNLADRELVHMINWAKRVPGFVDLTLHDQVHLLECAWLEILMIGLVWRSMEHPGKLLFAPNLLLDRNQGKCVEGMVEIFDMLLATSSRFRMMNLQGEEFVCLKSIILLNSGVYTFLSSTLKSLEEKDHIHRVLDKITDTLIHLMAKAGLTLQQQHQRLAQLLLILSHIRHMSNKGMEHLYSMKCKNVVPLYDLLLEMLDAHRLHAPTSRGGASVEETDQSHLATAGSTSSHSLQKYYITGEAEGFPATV

SMILES: Cc1c(O)cccc1O
- outcome [1]: inactive
- Potency [2]: inactive
- Potency [3]: inactive
- Potency [4]: inactive
- Potency [5]: inactive
- Potency [6]: inactive
- Potency [7]: inactive
- Potency [8]: inactive
- outcome [9]: inactive
- outcome [10]: inactive
- Potency [11]: inactive
- Potency [12]: inactive
- outcome [13]: inactive
- Potency [14]: inactive
- Potency (Aromatase (Homo sapiens)): inactive

SMILES: CCCN1CCCC[C@H]1C(=O)Nc1c(C)cccc1C
- outcome [1]: inactive
- Potency [2]: inactive
- Potency [3]: inactive
- Potency [4]: inactive
- Potency [5]: inactive
- Potency [6]: inactive
- Potency [7]: inactive
- Potency [8]: inactive
- outcome [9]: inactive
- outcome [10]: inactive
- Potency [14]: inactive
- Potency (Aromatase (Homo sapiens)): inactive

SMILES: COC(=O)CCSCCC(=O)OC
- outcome [1]: inactive
- Potency [2]: inactive
- Potency [3]: inactive
- Potency [4]: inactive
- Potency [5]: inactive
- Potency [6]: inactive
- Potency [7]: inactive
- Potency [8]: inactive
- outcome [9]: inactive
- outcome [10]: inactive
- Potency [14]: inactive

SMILES: CC(=O)N(CC(O)CO)c1c(I)c(C(=O)NCCO)c(I)c(C(=O)NCC(O)CO)c1I (stereo not given)
- outcome [1]: inactive
- Potency [2]: inactive
- Potency [3]: inactive
- Potency [4]: inactive
- Potency [5]: inactive
- Potency [6]: inactive
- Potency [7]: inactive
- Potency [8]: inactive
- outcome [9]: inactive
- Potency [14]: inactive
- Potency (Aromatase (Homo sapiens)): inactive

SMILES: C[N+](C)(C)CCCCCC[N+](C)(C)C
- outcome [1]: inactive
- Potency [2]: inactive
- Potency [3]: inactive
- Potency [4]: inactive
- Potency [5]: inactive
- Potency [6]: inactive
- Potency [7]: inactive
- Potency [8]: inactive
- outcome [9]: inactive
- outcome [10]: inactive
- Potency (Aromatase (Homo sapiens)): inactive

SMILES: CCCCOCCOCCOCCCC
- outcome [1]: inactive
- Potency [2]: inactive
- Potency [3]: inactive
- Potency [4]: inactive
- Potency [5]: inactive
- Potency [6]: inactive
- Potency [7]: inactive
- Potency [8]: inactive
- outcome [9]: inactive
- outcome [10]: inactive
- Potency [14]: inactive
- Potency (Aromatase (Homo sapiens)): inactive

SMILES: NC(=O)c1cn(Cc2c(F)cccc2F)nn1
- outcome [1]: inactive
- Potency [2]: inactive
- Potency [3]: inactive
- Potency [4]: inactive
- Potency [5]: inactive
- Potency [6]: inactive
- Potency [7]: inactive
- Potency [8]: inactive
- outcome [9]: inactive
- outcome [10]: inactive
- Potency [14]: inactive

SMILES: COC(=O)c1c(Cl)c(Cl)c(C(=O)OC)c(Cl)c1Cl
- outcome [1]: inactive
- Potency [2]: inactive and 48.6 µM (active)
- Potency [3]: inactive
- Potency [4]: inactive
- Potency [5]: inactive
- Potency [6]: inactive
- Potency [7]: inactive
- outcome [9]: inactive
- outcome [10]: inactive
- Potency [11]: inactive
- Potency [12]: inactive
- Potency [14]: inactive
- Potency (Aromatase (Homo sapiens)): inactive

SMILES: C=CCOCC(CC)(CO)COCC=C
- outcome [1]: inactive
- Potency [2]: inactive
- Potency [3]: inactive
- Potency [4]: inactive
- Potency [5]: inactive
- Potency [6]: inactive
- Potency [7]: inactive
- Potency [8]: inactive
- outcome [9]: inactive
- Potency [14]: inactive

SMILES: CC(C)NCC(O)c1ccc(NS(C)(=O)=O)cc1 (stereo not given)
- outcome [1]: inactive
- Potency [2]: inactive
- Potency [3]: inactive
- Potency [4]: inactive
- Potency [5]: inactive
- Potency [6]: inactive
- Potency [7]: inactive
- Potency [8]: inactive
- outcome [9]: inactive
- outcome [10]: inactive
- Potency [14]: inactive

SMILES: COC(=O)c1ccc(C)cc1C1=NC(C)(C(C)C)C(=O)N1 (stereo not given)
- outcome [1]: inactive
- Potency [2]: inactive
- Potency [3]: inactive
- Potency [4]: inactive
- Potency [5]: inactive
- Potency [6]: inactive
- Potency [7]: inactive
- Potency [8]: inactive
- outcome [9]: inactive
- outcome [10]: inactive
- Potency [14]: inactive
- Potency (Aromatase (Homo sapiens)): inactive

SMILES: CCc1ccc(O)c(OC)c1
- outcome [1]: inactive
- Potency [2]: inactive
- Potency [3]: inactive
- Potency [4]: inactive
- Potency [5]: inactive
- Potency [6]: inactive
- Potency [7]: inactive
- Potency [8]: inactive
- outcome [9]: inactive
- outcome [10]: inactive
- Potency [14]: inactive
- Potency (Aromatase (Homo sapiens)): inactive

SMILES: NC(CSCC(=O)O)C(=O)O (stereo not given)
- outcome [1]: inactive
- Potency [2]: inactive
- Potency [3]: inactive
- Potency [4]: inactive
- Potency [5]: inactive
- Potency [6]: inactive
- Potency [7]: inactive
- outcome [9]: inactive
- outcome [15]: inactive
- outcome [10]: inactive
- Potency [11]: inactive
- Potency [12]: inactive
- outcome [13]: inactive
- Potency [14]: inactive
- Potency (Aromatase (Homo sapiens)): inactive

SMILES: CCCCCCCCS(=O)(=O)Cl
- outcome [1]: inactive
- Potency [2]: inactive
- Potency [3]: inactive
- Potency [4]: inactive
- Potency [5]: inactive
- Potency [6]: inactive
- Potency [7]: inactive
- Potency [8]: inactive
- outcome [9]: inactive
- outcome [10]: inactive
- Potency [14]: inactive
- Potency (Aromatase (Homo sapiens)): inactive

SMILES: CC1=CC(C)C(C=O)CC1 (stereo not given)
- outcome [1]: inactive
- Potency [2]: inactive
- Potency [3]: inactive
- Potency [4]: inactive
- Potency [5]: inactive
- Potency [6]: inactive
- Potency [7]: inactive
- Potency [8]: inactive
- outcome [9]: inactive
- outcome [15]: inactive
- Potency [11]: inactive
- Potency [14]: inactive
- Potency (Aromatase (Homo sapiens)): inactive

SMILES: CC(C)=CCCC(C)CC(=O)O (stereo not given)
- outcome [1]: inactive
- Potency [2]: inactive
- Potency [3]: inactive
- Potency [4]: inactive
- Potency [5]: inactive
- Potency [6]: inactive
- Potency [7]: inactive
- Potency [8]: inactive
- outcome [9]: inactive
- outcome [10]: inactive
- Potency [14]: inactive
- Potency (Aromatase (Homo sapiens)): inactive

SMILES: O=C(O)CCCc1ccccc1
- outcome [1]: inactive
- Potency [2]: inactive
- Potency [3]: inactive
- Potency [4]: inactive
- Potency [5]: inactive
- Potency [6]: inactive
- Potency [7]: inactive
- Potency [8]: inactive
- outcome [9]: inactive
- outcome [10]: inactive
- Potency [14]: inactive
- Potency (Aromatase (Homo sapiens)): inactive

SMILES: COC(=O)CC(C)=O
- outcome [1]: inactive
- Potency [2]: inactive
- Potency [3]: inactive
- Potency [4]: inactive
- Potency [5]: inactive
- Potency [6]: inactive
- Potency [7]: inactive
- Potency [8]: inactive
- outcome [9]: inactive
- outcome [10]: inactive
- Potency [14]: inactive
- Potency (Aromatase (Homo sapiens)): inactive

SMILES: CCCN(CCC)CCc1cccc2c1CC(=O)N2
- outcome [1]: inactive
- Potency [2]: inactive
- Potency [3]: inactive
- Potency [4]: inactive
- Potency [5]: inactive
- Potency [6]: inactive
- Potency [7]: inactive
- Potency [8]: inactive
- outcome [9]: inactive
- outcome [10]: inactive
- Potency [14]: inactive
- Potency (Aromatase (Homo sapiens)): inactive

SMILES: C[C@H]1C[C@@H](O)CC(C)(C)C1
- outcome [1]: inactive
- Potency [2]: inactive
- Potency [3]: inactive
- Potency [4]: inactive
- Potency [5]: inactive
- Potency [6]: inactive
- Potency [7]: inactive
- Potency [8]: inactive
- outcome [9]: inactive
- outcome [10]: inactive
- Potency [14]: inactive
- Potency (Aromatase (Homo sapiens)): inactive

SMILES: Nc1c[n+](N2CCOCC2)no1
- outcome [1]: inactive
- Potency [2]: inactive
- Potency [3]: inactive
- Potency [4]: inactive
- Potency [5]: inactive
- Potency [6]: inactive
- Potency [7]: inactive
- outcome [9]: inactive
- outcome [15]: inactive
- Potency [11]: inactive
- Potency [12]: inactive
- outcome [13]: inactive
- Potency [14]: inactive
- Potency (Aromatase (Homo sapiens)): inactive

SMILES: COC(=O)c1cc(C(=O)OC)cc(S(=O)(=O)O)c1
- outcome [1]: inactive
- Potency [2]: inactive
- Potency [3]: inactive
- Potency [4]: inactive
- Potency [5]: inactive
- Potency [6]: inactive
- Potency [7]: inactive
- Potency [8]: inactive
- outcome [9]: inactive
- outcome [10]: inactive
- Potency [14]: inactive
- Potency (Aromatase (Homo sapiens)): inactive

SMILES: NC(=O)c1ccc([N+](=O)[O-])cc1
- outcome [1]: inactive
- Potency [2]: inactive
- Potency [3]: inactive
- Potency [4]: inactive
- Potency [5]: inactive
- Potency [6]: inactive
- Potency [7]: inactive
- Potency [8]: inactive
- outcome [9]: inactive
- outcome [10]: inactive
- Potency [14]: inactive
- Potency (Aromatase (Homo sapiens)): inactive

SMILES: CCCCCCCCCCCC
- outcome [1]: inactive
- Potency [2]: inactive
- Potency [3]: inactive
- Potency [5]: inactive
- Potency [6]: inactive
- Potency [8]: inactive
- outcome [9]: inactive
- outcome [13]: inactive
- Potency [14]: inactive
- Potency (Aromatase (Homo sapiens)): inactive

SMILES: O=C(O)CNC(=O)c1ccc([N+](=O)[O-])cc1
- outcome [1]: inactive
- Potency [2]: inactive
- Potency [3]: inactive
- Potency [5]: inactive
- Potency [6]: inactive
- Potency [7]: inactive
- Potency [8]: inactive
- outcome [9]: inactive
- outcome [10]: inactive
- Potency [14]: inactive
- Potency (Aromatase (Homo sapiens)): inactive
